Screening data: PubChem BioAssay, Broad Institute
ARNT-TACC3 inh: disrupts binding between human ARNT and TACC3 | AlphaScreen His-ARNT PAS-B/GST-TACC3 binding, luminescence; TACC3 fragment carries E629A point mutation | inhibition, % at 9.99 µM | Q9Y6A5 | 0.66% of 390,000 active;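 active means mean inhibition of replicates at least 50% and at least half of replicates each reaching 50%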;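 further: 0% = complete ARNT plus TACC3 wells and 100% = ARNT alone without TACC3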
Casp6 inh: inhibitors of human caspase-6; purified caspase-6, Z-VEID-R110 cleavage fluorescence; inhibition, % at 12.5 µM; 0.53% of 350,000 active;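 active means mean inhibition across replicates at least about 35%, with every replicate also reaching that limit, limit read from the data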;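 further: 0% = median of neutral control wells and 100% = no fluorescence left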
SIRT5 inh: blocks human SIRT5 desuccinylation of peptide | Q9NXA8 | Purified SirT5, succinyl-peptide AMC, trypsin-coupled fluorescence | inhibition, % at 15 µM | 1.1% of 330,000 active; in the data active means inhibition above about 15%
NSD2 inh: inhibitors of human histone methyltransferase NSD2. NSD2 peptide methylation, AlphaScreen, 120 min. inhibition, % at 12.5 µM. 0.54% of 310,000 active; in the data active means inhibition above about 50%
PfHsp90 set2: growth inhibition of yeast expressing Plasmodium Hsp90; S. cerevisiae expressing PfHsp90, BacTiter-Glo ATP, 48 h; yeast lacking PDR1 and PDR3 efflux regulators; inhibition, % at 9.4 µM; 0.32% of 310,000 active;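 active means every replicate shows inhibition above about 80%, whatever the replicate mean, limit read from the data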;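 further: 0% = DMSO neutral controls and 100% = 20 µM radicicol positive controls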
An asterisk follows results filed as active; ! = a repeat was not active. An excerpt weighted towards active compounds, which were near 2.1% of everything screened.

Results for COc1ccccc1NC(=O)N[C@H]1CC[C@@H](CCNS(=O)(=O)c2ccc(F)cc2)O[C@@H]1CO ?
ARNT-TACC3 inh: 10; Casp6 inh: -1; SIRT5 inh: 19*

How did COc1cc(C(=O)N=c2sccn2C)c([N+](=O)[O-])cc1OC do in these assays?
ARNT-TACC3 inh: -8; Casp6 inh: 1; SIRT5 inh: -6; NSD2 inh: 0; PfHsp90 set2: 5

How did C[C@@H]1CCCCO[C@H](CN(C)C(=O)Nc2ccccc2)[C@@H](C)CN([C@@H](C)CO)C(=O)c2cc(N(C)C)ccc2O1 do in these assays?
ARNT-TACC3 inh: 3; Casp6 inh: 1; SIRT5 inh: 0

How did O=C(/C=C/c1ccccn1)c1cc(Br)ccc1O do in these assays?
ARNT-TACC3 inh: -7; Casp6 inh: -3; SIRT5 inh: -7; NSD2 inh: 1; PfHsp90 set2: 104*

Results for CN(C[C@H]1[C@@H](c2ccc(C3=CCCC3)cc2)[C@@H](CO)N1CCC(F)(F)F)S(C)(=O)=O ?
SIRT5 inh: 25*

How did COc1ccc(S(=O)(=O)N[C@H]2CC[C@H](CC(=O)NCc3ccccc3F)O[C@H]2CO)cc1 do in these assays?
ARNT-TACC3 inh: 4; Casp6 inh: -1; SIRT5 inh: 5

What do the screens show for `O=C(c1cccc([N+](=O)[O-])c1)c1cc2ccccc2o1`?
ARNT-TACC3 inh: 12; Casp6 inh: -3; SIRT5 inh: 32*; NSD2 inh: 1; PfHsp90 set2: -37

How did O=C(Nc1cc(Cl)cc(Cl)c1)N[C@H]1CC[C@@H](CCNS(=O)(=O)c2cccc(F)c2)O[C@@H]1CO do in these assays?
Casp6 inh: 1; SIRT5 inh: 0

What do the screens show for `O=C(NCC1CCCO1)C(c1ccc(F)cc1)N(CC1CCCO1)C(=O)c1ccc(-c2ccccc2)[nH]1` (centres undefined)?
ARNT-TACC3 inh: 2; Casp6 inh: 48*; SIRT5 inh: 2; NSD2 inh: 2; PfHsp90 set2: 0

What do the screens show for `C[C@@H]1CN([C@H](C)CO)C(=O)c2ccccc2-c2ccccc2CO[C@@H]1CN(C)Cc1ccc(-c2ccccc2)cc1`?
Casp6 inh: -2; SIRT5 inh: 7

Results for COc1ccc(NC(=O)N(C)C[C@@H]2OCCCC[C@H](C)Oc3ccc(NC(=O)C4CCCCC4)cc3C(=O)N([C@H](C)CO)C[C@H]2C)cc1 ?
ARNT-TACC3 inh: -2; Casp6 inh: 5; SIRT5 inh: 4

Results for C[C@@H](O)C#Cc1ccc([C@H]2[C@H](CO)N3CCCCN(CC4CC4)C[C@@H]23)cc1 ?
ARNT-TACC3 inh: -5; Casp6 inh: 6; SIRT5 inh: 21*

Results for COc1ccc(S(=O)(=O)Nc2ccc3c(c2)CC(=O)N([C@@H](C)CO)C[C@H](C)[C@H](CN(C)Cc2ccc(Oc4ccccc4)cc2)O3)cc1 ?
ARNT-TACC3 inh: 20; SIRT5 inh: 17*

How did CCCC#Cc1ccc2c(c1)O[C@H](CN(C)CCC)[C@@H](C)CN([C@H](C)CO)S2(=O)=O do in these assays?
ARNT-TACC3 inh: 14; Casp6 inh: 1; SIRT5 inh: 5

Results for C[C@@H]1CN([C@@H](C)CO)S(=O)(=O)c2ccc(-c3ccc(C#N)cc3)cc2O[C@@H]1CN(C)Cc1ccccn1 ?
ARNT-TACC3 inh: 6; Casp6 inh: 45*!; SIRT5 inh: 3

How did C[C@@H]1CCCCO[C@@H](CN(C)Cc2ccc(C(F)(F)F)cc2)[C@H](C)CN([C@@H](C)CO)C(=O)c2cc(NS(=O)(=O)c3ccccc3)ccc2O1 do in these assays?
ARNT-TACC3 inh: 6; Casp6 inh: 1; SIRT5 inh: 21*

Results for N#Cc1c(NC(=O)c2ccccc2Cl)n(Cc2ccccc2)c2nc3ccccc3nc12 ?
Casp6 inh: 100*; SIRT5 inh: -3; NSD2 inh: 98*; PfHsp90 set2: 11

Results for CC1CCCC(NC(=O)COC(=O)CCSc2ccccc2)C1C (centres undefined) ?
ARNT-TACC3 inh: 9; Casp6 inh: 0; SIRT5 inh: 16*; NSD2 inh: 4; PfHsp90 set2: -24

What do the screens show for `C[C@H](CO)N1C[C@H](C)[C@H](CN(C)CC2CCCCC2)Oc2ccc(NC(=O)Nc3ccc4c(c3)OCO4)cc2CC1=O`?
ARNT-TACC3 inh: 8; Casp6 inh: 0; SIRT5 inh: 1

What do the screens show for `O=C(O)c1cccc(N2C(=O)c3ccc(C(=O)c4cccc([N+](=O)[O-])c4)cc3C2=O)c1`?
ARNT-TACC3 inh: -3; Casp6 inh: 5; SIRT5 inh: -2; NSD2 inh: 4; PfHsp90 set2: 8

What do the screens show for `S=C(Nc1ccc(Cl)cc1Cl)N1CCOCC1`?
ARNT-TACC3 inh: -3; Casp6 inh: 3; SIRT5 inh: -1; NSD2 inh: -1; PfHsp90 set2: 6

What do the screens show for `NC1=NC(=O)/C(=C\c2ccco2)S1`?
ARNT-TACC3 inh: 9; Casp6 inh: 63*; SIRT5 inh: 8; NSD2 inh: 30; PfHsp90 set2: 5
